Several values for one entry are separate records, joined by “and”; a condition that tells them apart may be missing. Equal entries are not always repeated. The whole screen tested about 5,500 compounds, of which about 2,000 (36%) were called active. Roughly 18% stayed inconclusive and do not appear here. Rule as the data show it: active = normalized growth mostly below about 0.91 (no sharp cut-off); inconclusive = no clear call, values can overlap the other calls; inactive = mostly above about 0.92. The list shows a part of the results.
Experiment: chemical genetic growth profiling, strain panel (AID 1159580);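 also: tested at 20 µM; growth read once vehicle control cultures reached saturation at 30 °C; 1 = growth at the plate median or of vehicle wells; lower values mean less growth of the strain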
Details: S. cerevisiae deletion strains, growth OD

Measured: normalized growth

CC(=O)OCC[C@H](C)CCC=C(C)C
inactive: locus YAL013W, strain DEP1, stronger effect = lower value 1 | locus YAL021C, strain ccr4, stronger effect = lower value 0.993 | locus YAL026C, strain drs2, stronger effect = lower value 0.993 | locus YAL030W, strain snc1, stronger effect = lower value 0.989 | locus YBL061C, strain skt5, stronger effect = lower value 0.992 | locus YBR009C, strain hhf1, stronger effect = lower value 1.06 | locus YBR021W, strain FUR4, stronger effect = lower value 0.991 | locus YBR023C, strain chs3, stronger effect = lower value 0.995 | locus YBR171W, strain sec66, stronger effect = lower value 0.983 | locus YBR229C, strain ROT2, stronger effect = lower value 1.01 | locus YBR231C, strain swc5, stronger effect = lower value 0.986 | locus YBR279W, strain paf1, stronger effect = lower value 0.997 | locus YCL011C, strain gbp2, stronger effect = lower value 1.01 | locus YCL016C, strain dcc1, stronger effect = lower value 0.994 | locus YCL029C, strain bik1, stronger effect = lower value 1.03 | locus YCL061C, strain MRC1, stronger effect = lower value 1 | locus YCL069W, strain vba3, stronger effect = lower value 0.989 | locus YCR088W, strain abp1, stronger effect = lower value 0.989 | locus YDL005C, strain med2, stronger effect = lower value 0.978 | locus YDL035C, strain GPR1, stronger effect = lower value 1.02 | locus YDL040C, strain nat1, stronger effect = lower value 0.993 | locus YDL074C, strain BRE1, stronger effect = lower value 1.05 | locus YDL101C, strain DUN1, stronger effect = lower value 1.01 | locus YDL185W, strain tfp1, stronger effect = lower value 1.02 | locus YDL192W, strain arf1, stronger effect = lower value 1.04 | locus YDR001C, strain nth1, stronger effect = lower value 0.998 | locus YDR069C, strain doa4, stronger effect = lower value 0.991 | locus YDR101C, strain arx1, stronger effect = lower value 1.03 | locus YDR137W, strain rgp1, stronger effect = lower value 0.974 | locus YDR150W, strain NUM1, stronger effect = lower value 1.01 | locus YDR159W, strain sac3, stronger effect = lower value 1.02 | locus YDR162C, strain NBP2, stronger effect = lower value 1.01 | locus YDR195W, strain ref2 0.949 | locus YDR297W, strain sur2, stronger effect = lower value 1.01 | locus YDR318W, strain mcm21, stronger effect = lower value 1.02 | locus YDR334W, strain swr1, stronger effect = lower value 0.998 | locus YDR335W, strain msn5, stronger effect = lower value 0.992 | locus YDR388W, stronger effect = lower value 1.02 | locus YDR392W, strain spt3, stronger effect = lower value 0.966 | locus YDR502C, strain sam2, stronger effect = lower value 1.01 | locus YEL003W, strain gim4, stronger effect = lower value 1 | locus YEL037C, strain rad23, stronger effect = lower value 0.995 | locus YEL061C, strain CIN8 (second series), stronger effect = lower value 1.03 | locus YEL061C, strain CIN8, stronger effect = lower value 1.01 | locus YER015W, strain faa2, stronger effect = lower value 0.993 | locus YER016W, strain bim1, stronger effect = lower value 0.962 | locus YER110C, stronger effect = lower value 1.03 | locus YER111C, strain swi4, stronger effect = lower value 0.992 | locus YER155C, strain BEM2 (second series), stronger effect = lower value 0.973 | locus YER155C, strain BEM2, stronger effect = lower value 0.988 | locus YER167W, strain BCK2, stronger effect = lower value 1.01 | locus YFR010W, strain ubp6, stronger effect = lower value 1.01 | locus YGL078C, strain dbp3, stronger effect = lower value 1.01 | locus YGL086W, strain mad1, stronger effect = lower value 1.01 | locus YGL167C, strain pmr1, stronger effect = lower value 0.99 | locus YGL173C, strain kem1, stronger effect = lower value 0.986 | locus YGL227W, strain vid30, stronger effect = lower value 0.987 | locus YGL240W, strain doc1, stronger effect = lower value 0.978 | locus YGL248W, strain PDE1, stronger effect = lower value 1.02 | locus YGL253W, strain hxk2, stronger effect = lower value 0.997 | locus YGR135W, strain pre9, stronger effect = lower value 1.06 | locus YGR252W, strain gcn5, stronger effect = lower value 1.06 | locus YHR013C, strain ard1, stronger effect = lower value 0.967 | locus YHR027C, strain rpn1, stronger effect = lower value 0.99 | locus YHR030C, strain SLT2, stronger effect = lower value 1 and 1.01 | locus YHR079C, strain IRE1 (second series), stronger effect = lower value 1.02 | locus YHR079C, strain IRE1, stronger effect = lower value 1.01 | locus YHR094C, strain hxt1, stronger effect = lower value 1.02 | locus YHR129C, strain ARP1, stronger effect = lower value 0.999 | locus YHR142W, strain chs7, stronger effect = lower value 0.988 | locus YHR200W, strain rpn10, stronger effect = lower value 1.03 | locus YIL066C, strain RNR3, stronger effect = lower value 1.01 | locus YIL073C, strain SPO22, stronger effect = lower value 1.1 | locus YIL125W, strain kgd1, stronger effect = lower value 1.01 | locus YIR030C, strain dcg1, stronger effect = lower value 1.02 | locus YJL092W, strain hpr5, stronger effect = lower value 0.999 | locus YJL095W, strain BCK1 (second series), stronger effect = lower value 0.99 | locus YJL095W, strain BCK1, stronger effect = lower value 1.02 | locus YJL115W, strain asf1, stronger effect = lower value 0.991 | locus YJL129C, strain trk1, stronger effect = lower value 0.968 | locus YJL134W, strain LCB3, stronger effect = lower value 1.01 | locus YJL154C, strain vps35, stronger effect = lower value 0.981 | locus YJL164C, strain tpk1, stronger effect = lower value 1.02 | locus YJL166W, strain qcr8, stronger effect = lower value 0.96 | locus YJL168C, strain set2, stronger effect = lower value 1.02 | locus YJL187C, strain SWE1 (second series), stronger effect = lower value 1.02 | locus YJL187C, strain SWE1, stronger effect = lower value 0.982
